Measurements taken from PubChem BioAssay (EPA / NIEHS).
Activity calls are given as the source filed them. The calls were made as follows: active = hit-call score of the fitted dose curve at least 0.9, where 1 is the maximum; inactive = score below 0.9.

Legend:
Conditions in all cases: mRNA level, 48 h; actives raise or lower the signal
CYP4A11 (gene 1579) = experiment: LTEA_HepaRG_CYP4A11: Life Technologies and Expression Analysis (LTEA) Assay for CYP4A11 using HepaRG (AID 2283486)
In short: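 Differentiated HepaRG cells, serum-free induction medium, exposed 48 h in duplicate to 8-point half-log series from 100 uM in 0.5% DMSO. CYP4A11 mRNA measured by qRT-PCR, normalized to ACTB, GAPDH, POLR2A; bidirectional fit versus DMSO.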

[1] = read-out: Cytochrome P450 3A4 (Homo sapiens) (UniProt P08684); experiment: LTEA_HepaRG_CYP3A4: Life Technologies and Expression Analysis (LTEA) Assay for CYP3A4 using HepaRG (AID 2283487)
In short: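 HepaRG, 48 h exposure, 8-pt CRC from 100 uM (half-log), 0.5% DMSO, duplicates; serum-free induction medium. Readout: CYP3A4 mRNA, qRT-PCR, ACTB/GAPDH/POLR2A normalization. Bidirectional fit vs DMSO.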

[2] = read-out: DNA damage-inducible transcript 3 (DDIT3), DDIT3 (gene 1649); experiment: LTEA_HepaRG_DDIT3: Life Technologies and Expression Analysis (LTEA) Assay for DNA damage-inducible transcript 3 (DDIT3) using HepaRG (AID 2283488)
In short: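 Differentiated human HepaRG cells in serum-free induction medium were exposed in duplicate for 48 h to 8 concentrations (top 100 uM, half-log steps, 0.5% DMSO). DDIT3 mRNA measured by TaqMan qRT-PCR, normalized to ACTB/GAPDH/POLR2A; bidirectional fit versus DMSO.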

[3] = read-out: Pro-epidermal growth factor (Homo sapiens) (UniProt P01133); experiment: LTEA_HepaRG_EGF: Life Technologies and Expression Analysis (LTEA) Assay for Epidermal growth factor (EGF) using HepaRG (AID 2283489)
In short: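 Differentiated human HepaRG cells, plated 48 h then switched to serum-free induction medium, were exposed for 48 h to test chemicals (8-point half-log series, top 100 uM, 0.5% DMSO). EGF mRNA was quantified by qRT-PCR, normalized to ACTB, GAPDH, POLR2A.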

[4] = read-out: Early growth response protein 1 (EGR1) transcription factor, EGR1 (gene 1958); experiment: LTEA_HepaRG_EGR1: Life Technologies and Expression Analysis (LTEA) Assay for Early growth response protein 1 (EGR1) transcription factor using HepaRG (AID 2283490)
In short: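 Read-out is EGR1 mRNA level by qRT-PCR, normalized to three housekeeping genes and analysed for gain or loss of signal against 0.5% DMSO. Source cells: human HepaRG, treated 48 h at up to 100 uM in half-log dilutions.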

[5] = read-out: Ezrin (EZR), EZR (gene 7430); experiment: LTEA_HepaRG_EZR: Life Technologies and Expression Analysis (LTEA) Assay for Ezrin (EZR) using HepaRG (AID 2283491)
In short: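 Read-out is EZR transcript level by qRT-PCR, normalized to three housekeeping genes and fitted bidirectionally against the DMSO control. Human HepaRG cells received test chemicals for 48 h at eight half-log concentrations up to 100 uM in 0.5% DMSO.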

[6] = read-out: Cytochrome P450 3A7 (Homo sapiens) (UniProt P24462); experiment: LTEA_HepaRG_CYP3A7: Life Technologies and Expression Analysis (LTEA) Assay for CYP3A7 using HepaRG (AID 2283492)
In short: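 HepaRG cells plated 48 h, then dosed in serum-free induction medium for 48 h at 8 concentrations (top 100 uM, half-log steps, 0.5% DMSO). CYP3A7 mRNA by qRT-PCR, normalised to ACTB/GAPDH/POLR2A; bidirectional fit versus DMSO.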

CYP3A5 (gene 1577) = experiment: LTEA_HepaRG_CYP3A5: Life Technologies and Expression Analysis (LTEA) Assay for CYP3A5 using HepaRG (AID 2283493)
In short: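 Differentiated HepaRG cells in serum-free induction medium were dosed 48 h with test chemicals (8-point half-log series, top 100 uM, 0.5% DMSO, duplicate). CYP3A5 mRNA measured by qRT-PCR, normalized to ACTB, GAPDH, POLR2A; bidirectional fit versus DMSO.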

[7] = read-out: Fatty Acid-Binding Protein 1 (FABP1), FABP1 (gene 2168); experiment: LTEA_HepaRG_FABP1: Life Technologies and Expression Analysis (LTEA) Assay for Fatty Acid-Binding Protein 1 (FABP1) using HepaRG (AID 2283494)
Description: LTEA_HepaRG is a cell based, multiplexed-readout assay that uses HepaRG, a human liver cell line, with measurements taken at 48 hours after chemical dosing on a 96-well plate.LTEA_HepaRG_FABP1 is one of 102 assay component(s) measured in the LTEA HepaRG cell culture assay. It is a marker of Steatosis.Data from the assay component LTEA_HepaRG_FABP1 was analyzed into 1 endpoint. This assay endpoint, LTEA_HepaRG_FABP1, was analyzed with bidirectional fitting relative to DMSO as the negative control and baseline of activity. Using a type of inducible reporter, measures of mRNA induction for gain or loss-of-signal activity can be used to understand regulation of transcription factor activity. To generalize the intended target to other relatable targets, this assay endpoint is annotated to the transporter intended target family, where the subfamily is fatty acid carrier protein.
A total of 1060 chemcials from the ToxCast library were tested in eight-point concentration-response experiments. Cell culture and cytotoxicity assays were conducted at Thermo Fisher Scientific's Custom Services facility (Madison, WI). A single lot of human HepaRG cells (Thermo Fisher Scientific, Frederick, MD) was used for the cell culture experiments. 96-well format collagen type I coated plates of human HepaRG cells were prepared using established methods. Briefly, cryopreserved HepaRG cells were thawed, plated at a density of approximately 100,000 cells/well in HepaRG Thaw, Plate, and General Purpose media (HPRG770, Thermo Fisher Scientific), and incubated for 48 hours. […] Fluidigm's 96.96 Dynamic ArrayTM (Fluidigm, Amsterdam, the Netherlands) technology was used for gene expression analyses by quantitative reverse transcription polymerase chain reaction (qRT-PCR, performed by Quintiles/Expression Analysis, Durham, NC)89. […]

[8] = read-out: Cytochrome P450 4A22 (Homo sapiens) (UniProt Q5TCH4); experiment: LTEA_HepaRG_CYP4A22: Life Technologies and Expression Analysis (LTEA) Assay for Cytochrome P450 4A22 (CYP4A22) using HepaRG (AID 2283495)
In short: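 qRT-PCR of CYP4A22 mRNA (Fluidigm TaqMan, normalized to three housekeeping genes) after 48 h chemical exposure of HepaRG cells; 8-point half-log series, top 100 uM, 0.5% DMSO vehicle. Bidirectional curve fitting vs DMSO baseline.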

Measured: outcome

Sequence of Cytochrome P450 3A7 (Homo sapiens) (P24462 whole entry, looked up): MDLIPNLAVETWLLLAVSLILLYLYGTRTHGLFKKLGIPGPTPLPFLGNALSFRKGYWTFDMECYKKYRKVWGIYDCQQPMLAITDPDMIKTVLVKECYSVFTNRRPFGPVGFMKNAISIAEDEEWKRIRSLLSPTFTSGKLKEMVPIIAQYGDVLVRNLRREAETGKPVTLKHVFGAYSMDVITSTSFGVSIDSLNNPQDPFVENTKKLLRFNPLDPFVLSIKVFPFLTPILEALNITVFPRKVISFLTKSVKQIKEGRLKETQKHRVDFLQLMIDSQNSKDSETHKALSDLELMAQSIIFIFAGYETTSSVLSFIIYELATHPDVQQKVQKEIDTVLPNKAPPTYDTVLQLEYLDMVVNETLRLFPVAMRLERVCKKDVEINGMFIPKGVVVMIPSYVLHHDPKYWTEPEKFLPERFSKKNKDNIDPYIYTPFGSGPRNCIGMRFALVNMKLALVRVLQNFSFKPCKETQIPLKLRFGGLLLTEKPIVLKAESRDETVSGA
Sequence of Cytochrome P450 3A4 (Homo sapiens) (P08684 whole entry, looked up): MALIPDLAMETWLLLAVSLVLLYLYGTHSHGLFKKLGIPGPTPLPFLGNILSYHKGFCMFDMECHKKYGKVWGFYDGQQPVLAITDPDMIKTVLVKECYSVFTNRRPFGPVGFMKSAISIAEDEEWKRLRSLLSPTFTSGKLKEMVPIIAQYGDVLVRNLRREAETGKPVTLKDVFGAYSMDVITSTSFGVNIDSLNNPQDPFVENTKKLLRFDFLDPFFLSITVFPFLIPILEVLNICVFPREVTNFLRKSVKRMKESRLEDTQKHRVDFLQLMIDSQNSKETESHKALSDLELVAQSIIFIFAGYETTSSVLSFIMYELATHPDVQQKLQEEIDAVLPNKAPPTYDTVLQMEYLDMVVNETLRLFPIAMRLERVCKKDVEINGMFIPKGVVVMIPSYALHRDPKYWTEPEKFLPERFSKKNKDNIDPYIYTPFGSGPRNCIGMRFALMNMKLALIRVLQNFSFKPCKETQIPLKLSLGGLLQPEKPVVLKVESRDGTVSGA

Nc1ccc(C(=O)O)cc1
inactive: all assays above

Cc1ccc([N+](=O)[O-])cc1N
inactive: all assays above

C1CNCCN1
inactive: all assays above
